Anaer choline gr – inhibitors of anaerobic choline-dependent gram-negative bacterial growth; Gram-negative bacterium anaerobic choline minimal medium, absorbance growth; stronger effect = lower value; calls only; 55,000 compounds, 0.2% hits; call rule not given here
Starred values were filed as active, the others as inactive; i = inactive; + = active, no number; ! = a repeat was not active. The full list was thinned out, with hits kept by preference.

SMILES | Anaer choline gr
CCCN1CCN(C(=O)c2cc3sc(C)c(CN4CCCCC4)c3[nH]2)CC1 | i
CCCCC/C=C\C/C=C\C/C=C\C/C=C\CCCCCC(=O)O | i
CC1CCCN(c2ccc(NC(=O)c3ccccc3Cl)c(C(=O)O)c2)C1 (configuration not stated) | +
CCc1ccc(-c2noc(CSc3nc4cc5c(cc4c(=O)n3Cc3ccncc3)OCO5)n2)cc1 | i
Cc1nn(-c2nc3ccccc3o2)c(C)c1Sc1nnc(N)s1 | i
CCC(C)NC(=O)CCc1nc(N2CC(C)CC(C)C2)c2c(C)noc2n1 (configuration not stated) | i
O=C(NCCC1=CCCCC1)c1cccc(Nc2ncc(-c3ccc(F)cc3)cn2)c1 | i
CC(=O)Nc1sc2c(c1-c1nc3ccccc3s1)CCN(C(C)C)C2 | i
CCCCC/C=C\C/C=C\CCCCCCCC(N)=O | i
CC(C)OC(=O)CCCC=CCC1C(O)CC(O)C1CCC(O)CCc1ccccc1 (configuration not stated) | i
CCCCC/C=C\C/C=C\CCCCCCCC(=O)O | i
O=S(=O)(c1ccccc1)N1CCCC1c1ccc(Cl)cc1 (configuration not stated) | i
CCc1cc(Cl)c(OC)c(C(=O)NCC2CCCN2CC)c1O (configuration not stated) | i
CCOC(=O)c1cc(-c2ccccc2)n(CC(=O)NCC2COc3ccccc3O2)c1C (configuration not stated) | i
CCOc1cc(C2NCCc3c2[nH]c2ccc(Cl)cc32)ccc1O (configuration not stated) | +
Nc1nc(Cl)nc2c1ncn2[C@H]1C[C@H](O)[C@@H](CO)O1 | i
COC(=O)c1ccc(C(=O)Nc2sc3c(c2-c2nc4ccccc4s2)CCN(C(C)C)C3)cc1 | i
CCN(c1ccccc1)S(=O)(=O)c1ccc2c3c1CC(=O)N3CC(C)S2 (configuration not stated) | i
CCOC(=O)Cn1c(N2CCCCC2)nc2c1c(=O)[nH]c(=O)n2C | i
CC(C)c1nnc(-c2ccc(S(=O)(=O)N3CCOCC3)o2)o1 | i
CCc1ccc(NC(=O)N(C)CCc2noc(-c3ccc(C)cc3)n2)cc1 | i
O=C(NCc1ccco1)C1CCN(c2cncnc2N2CCCCC2)CC1 | i
O=C(O)CCC/C=C\C[C@@H]1[C@@H](/C=C/[C@@H](O)COc2cccc(C(F)(F)F)c2)[C@H](O)C[C@@H]1O | +!
CCCCC/C=C\C/C=C\C/C=C\CCCCCCC(=O)O | i
Cc1nn(-c2cccc(F)c2)c2sc(C(=O)Oc3ccccc3F)cc12 | i
SMILES | Anaer choline gr
CCCC(=O)N1CCCC1C(=O)N1CCCCC1C (configuration not stated) | +
Cc1nc2scc(C)n2c(=O)c1NC(=O)C(C)C | i
CCn1nc(C)c2c1c(=O)n(Cc1ccccc1)c(=O)n2CC(=O)NC(C)CCc1ccccc1 (configuration not stated) | i
Cc1ccccc1NC(=O)Nc1cccc(CCc2nc3ccccc3n2C)c1 | i
NC(N)=NC(=O)Cc1c(Cl)cccc1Cl | i
Oc1ccc(C2Nc3ccc(Cl)cc3[C@H]3OCCC[C@@H]23)cc1 (some centres not stated) | i
COc1ccccc1-c1csc(-c2nnn(-c3ccc(C)c(C)c3)c2N)n1 | i
CCCOc1ccc(C2NCCc3c2[nH]c2ccccc32)cc1OC (configuration not stated) | i
CCCCC[C@H](O)/C=C/[C@H]1C(=O)C[C@H](O)[C@@H]1C/C=C\CCCC(=O)NCCO | i
COc1ccc(C2NCCc3c2[nH]c2ccccc32)cc1O (configuration not stated) | i
Cc1nc(OCC(=O)Nc2ccc(F)cc2F)c2ccccc2n1 | +
CN(CCc1noc(-c2ccc(C(=O)N3CCCC3)cc2)n1)C(=O)CC1CCCC1 | i
Cc1ccc(-c2noc3c(N4CCc5ccccc54)nc(C)nc23)cc1 | i
COc1ccc(C2CC(=O)C3=C(C2)Nc2onc(C)c2C3c2ccc(Cl)cc2)cc1OC (configuration not stated) | i
CN(CCNc1ncnc2onc(-c3cccc(Cl)c3)c12)C1CCCCC1 | +
Cc1cc(N2CCC(C)CC2)nc2ccc(NC(=O)CCC(=O)N3CCCCC3C)cc12 (configuration not stated) | i
O=S(=O)(Nc1ccc(Cl)cc1)c1ccc2c(c1)-c1oncc1CO2 | i
Cc1ccc(NC(=O)CCc2nnc3ccc(N4CCC(Cc5ccccc5)CC4)nn23)cc1 | i
CCCCC/C=C\C/C=C\CC1OC1C/C=C\CCCC(=O)O (configuration not stated) | i
CN1CCN(CCc2ccc(Cl)c(Cl)c2)CC1 | +
CC(C)(C)c1csc(-c2csc(S(=O)(=O)Nc3ccc(Cl)cc3F)c2)n1 | +
Nc1nc(Cl)nc2c1ncn2[C@@H]1O[C@H](CO)[C@@H](O)[C@@H]1F | +!

Screening results deposited in PubChem by ICCB-Longwood Screening Facility, Harvard Medical School.
